In PubChem BioAssay AID1159580 (chemical genetic matrix, 2015):
Screen size: about 5,500 compounds; about 2,000 (36%) were called active. Not shown: some 18% with an inconclusive outcome. Cut-off read from the data, not from the text of the source: active = normalized growth mostly below about 0.91 (no sharp cut-off); inconclusive = no clear call, values can overlap the other calls; inactive = mostly above about 0.92. This is one part of the list.

Test: chemical genetic growth profiling, strain panel (AID 1159580);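 note: tested at 20 µM; growth read once vehicle control cultures reached saturation at 30 °C; 1 = growth at the plate median or of vehicle wells; lower values mean less growth of the strain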
Details: S. cerevisiae deletion strains, growth OD

Measured: normalized growth

CC(=O)OCC(=O)[C@@]1(O)CC[C@H]2[C@@H]3CCC4=CC(=O)CC[C@]4(C)[C@H]3C(=O)C[C@@]21C
inactive: locus YAL040C, strain CLN3, active compounds read low 0.998 | locus YER002W, strain NOP16, active compounds read low 0.991 | locus YGR078C, strain PAC10, active compounds read low 1 | locus YNL175C, strain NOP13, active compounds read low 0.985 | locus YNL197C, strain WHI3, active compounds read low 0.982 | locus YNL224C, strain SQS1, active compounds read low 1.01 | locus YOR083W, strain WHI5 (second series), active compounds read low 0.976
